Molecules are shown by their SMILES. Results filed as inconclusive are left out. Activity calls are given as the source filed them. Unless noted, calls come from the whole dose curve; as a rule, active = well fitted curve in the direction sought with a large enough effect in the repeat runs; inconclusive = weak or mixed curves; inactive = no such curve, though single readings can be large; an effect the other way counts as inactive or inconclusive.

The target in assay [1] is Estrogen receptor beta (Homo sapiens) (UniProt Q92731). The experiment in a line: qHTS assay to identify small molecule agonists of the estrogen receptor beta (ER-beta) signaling pathway (AID 1259377; active = well fitted activation curve with a large enough effect in the signal ratio in the repeat runs, not every such curve was filed as active; the % refers to the signal ratio; note: potency is the fitted concentration of half-maximal effect). A digest of the protocol:
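Reporter cells (HEK293T, ER-beta-UAS-bla) receive compounds or DMSO after a 6 hr pre-incubation. They then incubate 16 hr at 37C/5% CO2, and fluorescence from LiveBLAzer B/G substrate is measured after 2 hours at room temperature.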

The nature of assay [2]: qHTS assay to identify small molecule agonists of the androgen receptor (AR) signaling pathway in the presence of an antagonist - cell viability counter screen (AID 1259379). Note: nearly all actives have a fitted effect of over 25% in size. Note: potency is the fitted concentration of half-maximal effect. A digest of the protocol: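 A CellTiter-Fluor read-out measured viability of MDA-kb2 reporter cells (MMTV promoter with AR and GR response elements). Treatment: nilutamide 3.0uM final with compounds at 15 concentrations, 16 hr, 37C, 0% CO2.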

A short description of assay [3]: qHTS assay to identify small molecule agonists of the estrogen receptor beta (ER-beta) signaling pathway - cell viability counter screen (AID 1259380). Note: nearly all actives have a fitted effect of over 30% in size. Note: potency is the fitted concentration of half-maximal effect. A digest of the protocol:
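Cells used were ER-beta-UAS-bla HEK293T in medium with 2% charcoal-stripped FBS. They were treated for 16 hr at 37C. Viability came from CellTiter-Glo luminescence.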

The target of assay [4] is Thyrotropin receptor (Homo sapiens) (UniProt P16473). Briefly: qHTS assay to identify small molecule antagonists of the thyroid stimulating hormone receptor (TSHR) signaling pathway (AID 1259385; calls by dose curve; note: nearly all actives have a fitted effect of over 20% in size). A digest of the protocol:
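Antagonist mode: compound-treated TSHR-expressing HEK293 cells were stimulated with 1.5 ng/mL TSH (final) in presence of Ro20-1724 for 30 min at RT. HTRF cAMP detection after 1 h; each compound tested at 15 concentrations, triplicate.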

Assay [5] can be described thus: qHTS assay to identify small molecule agonists of the estrogen receptor alpha (ER-alpha) signaling pathway in the presence of an antagonist - cell viability counter screen (AID 1259386).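 Note: cells exposed to compounds for 22 h at 37 °C before the viability read; nearly all actives have a fitted effect of over 30% in size.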 Note: potency is the fitted concentration of half-maximal effect. A digest of the protocol:
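ICI-182,780 at 10.0nM final accompanies the compound titration (15 concentrations, 22hr, 37C) on VM7Luc4E2 cells. The CellTiter-Fluor fluorescence readout runs in the same wells as the luciferase assay.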

Assay [6] deals with Progesterone receptor (Homo sapiens) (UniProt P06401). Briefly: qHTS assay to identify small molecule agonists of the progesterone receptor (PR) signaling pathway (AID 1346784; calls by dose curve; note: nearly all actives have a fitted effect of over 30% in size; note: potency is the fitted concentration of half-maximal effect). A digest of the protocol:
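Reporter assay, GripTite PR-UAS-bla HEK 293T cells: 16 hr exposure to DMSO-dissolved compounds at 37C, 5% CO2, in steroid-depleted (2% charcoal-stripped FBS) medium; beta-lactamase measured by FRET fluorescence.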

Assay [7] in a line: qHTS assay to identify small molecule antagonists of the progesterone receptor (PR) signaling pathway - cell viability counter screen (AID 1346798). Note: series mostly up to about 92 µM; nearly all actives have a fitted effect of over 50% in size. A digest of the protocol:
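In the same plates used for the beta-lactamase readout, cell viability of compound- and R5020-treated PR-UAS-bla HEK293T cells (16 hr, 37C) was assessed by CellTiter-Glo luminescence.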

The nature of assay [8]: qHTS assay to identify small molecule antagonists of the TGF-beta/Smad signaling pathway - cell viability counter screen (AID 1346824). Note: nearly all actives have a fitted effect of over 50% in size. A digest of the protocol:
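Cytotoxicity counter-screen run in the same wells as the beta-lactamase Smad reporter read: CellTiter-Glo luminescence after 30 min at room temperature. HEK 293T SBE-bla cells had 5 hr compound exposure at 37 C with TGF-beta1 (0.25 ng/mL stock).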

Assay [9] is described as follows: qHTS assay to identify small molecule agonists of the TGF-beta/Smad signaling pathway - cell viability counter screen (AID 1346829). Note: top concentration of the series differs between compounds; nearly all actives have a fitted effect of over 45% in size. A digest of the protocol: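 Cytotoxicity counter screen: CellTiter-Glo luminescence (30 min, room temperature) measured in the SBE-bla HEK 293T reporter wells after 5 hr compound treatment at 37 C and the 2 hr substrate step.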
Assay [10] is described as follows: qHTS assay to identify small molecule agonists of the TGF-beta/Smad signaling pathway (AID 1346859; active = well fitted activation curve with a large enough effect in the signal ratio in the repeat runs, not every such curve was filed as active; the % refers to the signal ratio; note: series mostly up to about 77 µM). A digest of the protocol:
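Screening used HEK 293T SBE-bla cells at 4,000/well. Test agents: 5 hr, 37 C. Detection: FRET substrate, 2 hr RT, then excitation 405 nm with emissions at 460 and 530 nm.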

Assay [11] has as its target Thyrotropin-releasing hormone receptor (Homo sapiens) (UniProt P34981). Briefly: qHTS assay to identify small molecule antagonists of the thyrotropin-releasing hormone receptor (TRHR) signaling pathway (AID 1346877; active = well fitted inhibition curve with a large enough effect in the repeat runs, not every such curve was filed as active; note: series mostly up to about 51 µM). A digest of the protocol: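 Screening used HEK293 cells engineered with TRHR, with a brief 5 min room-temperature compound exposure preceding addition of TRH to 1 nM. The read-out was kinetic calcium-dye fluorescence, concentration-response from 15 doses in triplicate.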

For assay [12] the target is unchanged. Briefly: qHTS assay to identify small molecule agonists of the thyrotropin-releasing hormone receptor (TRHR) signaling pathway (AID 1346891; calls by dose curve; note: series mostly up to about 58 µM). A digest of the protocol: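 Readout was intracellular calcium fluorescence in TRHR-Hek293 cells. Cells were incubated 18 h, dye-loaded 2 h at 37 °C, and treated with compound in agonist mode.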
For assay [13], the target named is Estrogen receptor beta (Homo sapiens) (UniProt Q92731). The experiment in a line: qHTS assay to identify small molecule antagonists of the estrogen receptor beta (ER-beta) signaling pathway (AID 1259378; active = well fitted inhibition curve with a large enough effect in the signal ratio in the repeat runs, not every such curve was filed as active; the % refers to the signal ratio; note: potency is the fitted concentration of half-maximal effect). A digest of the protocol:
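Antagonist mode: compounds added to beta-lactamase reporter HEK293T ER-beta-UAS cells stimulated with E2 (1nM final), 16 hr at 37C. LiveBLAzer B/G FRET substrate, 2 hours room temperature, fluorescence read-out.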

Assay [14] has as its target Androgen receptor (Homo sapiens) (UniProt P10275). The experiment in a line: qHTS assay to identify small molecule agonists of the androgen receptor (AR) signaling pathway in the presence of an antagonist (AID 1259381; calls by dose curve; note: nearly all actives have a fitted effect of over 15% in size; note: potency is the fitted concentration of half-maximal effect). A digest of the protocol:
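Using human MDA-kb2 cells with an MMTV promoter–luciferase construct (AR and GR response elements), agonist activity is scored under 3.0uM nilutamide (final) co-treatment; 16hr incubation, 37C, luminescence readout via ONE-Glo.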

Assay [15] in a line: qHTS assay to identify small molecule antagonists of the estrogen receptor beta (ER-beta) signaling pathway - cell viability counter screen (AID 1259382). Note: nearly all actives have a fitted effect of over 55% in size. Note: potency is the fitted concentration of half-maximal effect. A digest of the protocol:
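Agonist-stimulated (1nM E2) ER-beta-UAS-bla HEK293T cells are incubated with library compounds for 16 hr at 37C. Cell viability is then assessed in the reporter-assay wells by adding CellTiter-Glo and reading luminescence after 30 min.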

Assay [16] has as its target Estrogen receptor (Homo sapiens) (UniProt P03372). Briefly: qHTS assay to identify small molecule agonists of the estrogen receptor alpha (ER-alpha) signaling pathway in the presence of an antagonist (AID 1259383; calls by dose curve; note: nearly all actives have a fitted effect of over 15% in size; note: potency is the fitted concentration of half-maximal effect; for activation: top concentration of the series differs between compounds). A digest of the protocol:
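Using VM7Luc4E2 cells seeded 24hr before treatment, antagonist ICI-182,780 (10.0nM final) was added, followed by compounds at 15 concentrations. Plates incubated 22hr; ONE-Glo luminescence quantified reporter activity.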

The target in assay [17] is Progesterone receptor (Homo sapiens) (UniProt P06401). Briefly: qHTS assay to identify small molecule antagonists of the progesterone receptor (PR) signaling pathway (AID 1346795; active = well fitted inhibition curve with a large enough effect in the signal ratio in the repeat runs, not every such curve was filed as active; the % refers to the signal ratio; note: potency is the fitted concentration of half-maximal effect). A digest of the protocol:
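Stimulus R5020 at 1 nM final; cells HEK293T PR-UAS-bla; medium with 2% charcoal-stripped FBS; compound exposure 16 hr at 37C, 5% CO2; detection by FRET beta-lactamase substrate, 2 hr, room temperature.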

Assay [18] is described as follows: qHTS assay to identify small molecule agonists of the progesterone receptor (PR) signaling pathway - cell viability counter screen (AID 1346799; calls by dose curve; note: nearly all actives have a fitted effect of over 45% in size). A digest of the protocol: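 Multiplexed viability read: CellTiter-Glo luminescence, 30 min RT, following LiveBLAzer FRET measurement on PR-UAS-bla HEK293T cells exposed to compounds 16 hr.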
Assay [19] in a line: qHTS assay to identify small molecule agonists or antagonists of the thyroid stimulating hormone receptor (TSHR) signaling pathway - wild type cell line counter screen (AID 1259384; calls by dose curve). A digest of the protocol:
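Counter screen in untransfected Hek293: compounds (15-point titration, triplicate) plus phosphodiesterase inhibitor Ro20-1724 added after 18 h plating; 30 min RT. Intracellular cAMP via competitive d2/cryptate immunoassay, 1 h incubation.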

Sequence of Androgen receptor (Homo sapiens) (P10275 whole entry, looked up): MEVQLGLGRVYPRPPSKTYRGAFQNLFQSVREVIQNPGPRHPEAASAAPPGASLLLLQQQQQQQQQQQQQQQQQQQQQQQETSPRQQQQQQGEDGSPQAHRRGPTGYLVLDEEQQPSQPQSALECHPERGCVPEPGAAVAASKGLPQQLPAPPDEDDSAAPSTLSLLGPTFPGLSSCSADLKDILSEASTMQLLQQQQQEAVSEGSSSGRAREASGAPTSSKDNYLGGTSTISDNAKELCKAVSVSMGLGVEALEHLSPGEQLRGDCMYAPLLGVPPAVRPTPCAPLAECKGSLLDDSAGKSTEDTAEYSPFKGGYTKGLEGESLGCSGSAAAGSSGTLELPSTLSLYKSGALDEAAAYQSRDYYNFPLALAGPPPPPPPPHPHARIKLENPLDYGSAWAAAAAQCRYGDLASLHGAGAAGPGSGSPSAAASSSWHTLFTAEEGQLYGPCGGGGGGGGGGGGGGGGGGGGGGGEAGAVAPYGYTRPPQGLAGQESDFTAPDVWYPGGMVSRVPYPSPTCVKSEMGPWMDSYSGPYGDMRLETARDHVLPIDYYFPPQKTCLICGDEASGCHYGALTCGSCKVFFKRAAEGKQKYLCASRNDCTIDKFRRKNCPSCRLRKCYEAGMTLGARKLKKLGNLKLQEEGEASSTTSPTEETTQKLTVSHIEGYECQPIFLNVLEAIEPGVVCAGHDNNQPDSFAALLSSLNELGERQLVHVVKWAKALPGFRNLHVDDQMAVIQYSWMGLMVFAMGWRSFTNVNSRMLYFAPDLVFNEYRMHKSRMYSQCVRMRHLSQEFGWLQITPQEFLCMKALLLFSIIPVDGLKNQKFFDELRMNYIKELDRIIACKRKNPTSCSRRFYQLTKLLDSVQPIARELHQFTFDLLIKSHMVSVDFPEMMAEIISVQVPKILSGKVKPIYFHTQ
Sequence of Progesterone receptor (Homo sapiens) (P06401 whole entry, looked up): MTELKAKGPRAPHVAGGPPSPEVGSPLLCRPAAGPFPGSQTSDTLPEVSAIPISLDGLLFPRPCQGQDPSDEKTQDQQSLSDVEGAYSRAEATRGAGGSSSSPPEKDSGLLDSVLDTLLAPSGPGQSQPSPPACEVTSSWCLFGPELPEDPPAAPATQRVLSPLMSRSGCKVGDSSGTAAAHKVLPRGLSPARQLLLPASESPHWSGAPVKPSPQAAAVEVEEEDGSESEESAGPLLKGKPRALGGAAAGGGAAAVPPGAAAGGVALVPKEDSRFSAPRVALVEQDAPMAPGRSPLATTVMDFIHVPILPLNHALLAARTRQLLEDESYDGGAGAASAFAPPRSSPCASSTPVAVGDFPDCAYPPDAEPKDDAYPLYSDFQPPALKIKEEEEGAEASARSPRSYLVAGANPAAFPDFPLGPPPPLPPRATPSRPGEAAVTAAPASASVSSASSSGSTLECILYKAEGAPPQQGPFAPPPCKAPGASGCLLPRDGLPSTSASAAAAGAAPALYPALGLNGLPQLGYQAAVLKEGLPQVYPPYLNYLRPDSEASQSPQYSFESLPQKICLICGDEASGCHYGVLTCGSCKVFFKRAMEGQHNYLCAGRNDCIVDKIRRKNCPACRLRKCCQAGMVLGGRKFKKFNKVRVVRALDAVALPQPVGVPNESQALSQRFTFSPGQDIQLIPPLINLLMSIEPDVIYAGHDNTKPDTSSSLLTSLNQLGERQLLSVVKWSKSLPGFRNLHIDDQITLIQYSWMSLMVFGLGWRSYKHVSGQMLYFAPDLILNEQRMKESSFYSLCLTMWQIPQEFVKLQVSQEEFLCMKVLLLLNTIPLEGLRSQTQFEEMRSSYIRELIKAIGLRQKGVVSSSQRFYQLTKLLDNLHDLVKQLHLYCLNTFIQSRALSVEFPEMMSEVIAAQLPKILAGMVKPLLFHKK
Sequence of Estrogen receptor beta (Homo sapiens) (Q92731 whole entry, looked up): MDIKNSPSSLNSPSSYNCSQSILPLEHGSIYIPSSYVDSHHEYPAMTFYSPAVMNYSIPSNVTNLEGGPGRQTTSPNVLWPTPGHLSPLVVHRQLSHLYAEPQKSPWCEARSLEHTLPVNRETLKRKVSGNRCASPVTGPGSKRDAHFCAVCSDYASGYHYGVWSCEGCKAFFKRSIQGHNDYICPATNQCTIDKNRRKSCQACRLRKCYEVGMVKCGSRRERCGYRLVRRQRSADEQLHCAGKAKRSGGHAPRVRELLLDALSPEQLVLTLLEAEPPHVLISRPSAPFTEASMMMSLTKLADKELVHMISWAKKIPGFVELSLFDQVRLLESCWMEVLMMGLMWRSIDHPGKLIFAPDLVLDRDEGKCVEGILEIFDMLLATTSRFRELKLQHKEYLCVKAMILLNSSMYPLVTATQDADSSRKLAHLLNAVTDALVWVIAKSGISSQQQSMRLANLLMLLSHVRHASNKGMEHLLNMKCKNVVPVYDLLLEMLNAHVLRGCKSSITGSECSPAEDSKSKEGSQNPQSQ
Sequence of Thyrotropin-releasing hormone receptor (Homo sapiens) (P34981 whole entry, looked up): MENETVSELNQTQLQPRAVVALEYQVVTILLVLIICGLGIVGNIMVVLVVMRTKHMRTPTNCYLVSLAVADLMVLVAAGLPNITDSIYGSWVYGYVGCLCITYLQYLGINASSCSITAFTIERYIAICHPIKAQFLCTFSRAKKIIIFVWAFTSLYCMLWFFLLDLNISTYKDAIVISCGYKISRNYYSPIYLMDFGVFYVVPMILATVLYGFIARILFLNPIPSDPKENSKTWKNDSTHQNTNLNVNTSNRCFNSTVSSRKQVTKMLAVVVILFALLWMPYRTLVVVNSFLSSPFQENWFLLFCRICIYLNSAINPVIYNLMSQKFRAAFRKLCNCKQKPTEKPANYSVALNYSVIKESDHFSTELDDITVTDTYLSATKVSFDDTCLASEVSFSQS
Sequence of Thyrotropin receptor (Homo sapiens) (P16473 whole entry, looked up): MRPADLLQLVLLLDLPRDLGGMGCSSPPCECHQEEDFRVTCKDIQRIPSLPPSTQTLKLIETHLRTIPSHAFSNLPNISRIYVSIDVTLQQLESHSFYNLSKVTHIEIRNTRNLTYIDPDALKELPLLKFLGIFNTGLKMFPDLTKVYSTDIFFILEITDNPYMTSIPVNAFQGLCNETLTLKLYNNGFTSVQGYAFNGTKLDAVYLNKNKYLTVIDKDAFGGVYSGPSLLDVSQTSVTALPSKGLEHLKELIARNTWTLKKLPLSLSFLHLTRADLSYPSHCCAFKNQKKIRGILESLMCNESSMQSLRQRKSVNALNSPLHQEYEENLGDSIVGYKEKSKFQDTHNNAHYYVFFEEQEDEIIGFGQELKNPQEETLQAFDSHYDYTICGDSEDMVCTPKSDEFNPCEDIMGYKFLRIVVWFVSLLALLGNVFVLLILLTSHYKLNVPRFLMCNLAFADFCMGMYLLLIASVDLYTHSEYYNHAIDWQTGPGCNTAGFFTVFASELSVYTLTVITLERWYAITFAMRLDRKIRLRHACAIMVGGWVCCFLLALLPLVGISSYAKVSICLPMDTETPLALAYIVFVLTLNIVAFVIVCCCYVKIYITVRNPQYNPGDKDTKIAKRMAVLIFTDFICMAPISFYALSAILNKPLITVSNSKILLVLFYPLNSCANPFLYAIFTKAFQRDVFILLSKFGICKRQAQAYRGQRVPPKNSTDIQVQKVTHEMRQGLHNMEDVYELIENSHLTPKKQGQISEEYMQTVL
Sequence of Estrogen receptor (Homo sapiens) (P03372 whole entry, looked up): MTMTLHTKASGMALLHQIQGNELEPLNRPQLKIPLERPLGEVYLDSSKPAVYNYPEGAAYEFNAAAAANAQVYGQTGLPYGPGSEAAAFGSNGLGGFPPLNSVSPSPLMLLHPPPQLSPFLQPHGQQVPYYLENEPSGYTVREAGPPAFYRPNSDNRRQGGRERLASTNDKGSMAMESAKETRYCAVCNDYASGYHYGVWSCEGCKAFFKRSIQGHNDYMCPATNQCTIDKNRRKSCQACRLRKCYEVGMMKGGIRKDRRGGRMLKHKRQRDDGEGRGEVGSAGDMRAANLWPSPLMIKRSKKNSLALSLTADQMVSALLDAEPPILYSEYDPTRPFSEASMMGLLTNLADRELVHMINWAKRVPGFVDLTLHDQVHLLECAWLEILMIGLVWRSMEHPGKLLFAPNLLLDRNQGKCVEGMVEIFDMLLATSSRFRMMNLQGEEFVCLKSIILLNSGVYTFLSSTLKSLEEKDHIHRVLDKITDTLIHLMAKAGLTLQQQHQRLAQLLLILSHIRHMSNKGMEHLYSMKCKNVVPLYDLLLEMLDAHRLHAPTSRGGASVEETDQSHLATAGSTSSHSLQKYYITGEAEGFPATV

In the case of `[Cl][Sb]([Cl])[Cl]`, the Potency entry in [1], in assay [3], in [4], in assay [6], in [7] and in assay [8] was “inactive” each time. Besides, the Potency entry in [9], in assay [11] and in [12] was “inactive” throughout. The Potency in assay [2] was 24.3 µM (active); in assay [5], 54.5 µM (active). Besides, the call in assay [10] was inactive.
As to `C[C@]12Cc3nonc3C[C@@H]1CC[C@@H]1[C@@H]2CC[C@@]2(C)[C@H]1CC[C@]2(C)O`, the Potency in assay [13] is 18.8 µM (active); in assay [3], 26.6 µM (active); in [14], 0.0237 µM (active); in assay [15], 29.8 µM (active); in assay [6], 1.19 µM (active). The Potency result in assay [16], in assay [4], in [5], in assay [11] and in assay [12] was “inactive” throughout. For the same compound, in assay [10], the compound was classed as inactive.
On to `c1ccc2c(c1)[nH]c1cnccc12`, for which the Potency entry in assay [1], in assay [2], in assay [15], in assay [16], in assay [4] and in assay [5] was “inactive” each time. Moreover, the Potency entry in assay [6], in assay [7], in assay [18], in [8], in assay [9] and in assay [11] was “inactive” throughout. Moreover, the Potency result in assay [12] is “inactive”. For the same compound, in assay [17], the Potency is 27.3 µM (active). The call in assay [10] was inactive.
Turning to `C[C@]12CC[C@H]3[C@@H](CCC4=CC(=O)CC[C@@]43C)[C@@H]1CC[C@@H]2O`, the Potency in [1] was 5.41 µM (active). The Potency result in assay [2], in assay [15], in assay [4], in assay [5], in [8] and in assay [9] was “inactive” in each case. Besides, the compound was classed as inactive in assay [19] and in assay [10].
In the case of `Fc1ccc(Oc2ccnc3cc(Cl)cc(Cl)c23)cc1`, the Potency entry in [2], in assay [3], in assay [15], in assay [5], in [6] and in assay [7] was “inactive” each time. Besides, the Potency result in assay [8] and in assay [9] was “inactive” throughout. The outcome in [19] and in assay [10] was inactive.
As for `COS(=O)(=O)c1ccc(C)cc1`, the Potency result in assay [2], in assay [3], in [14], in assay [15], in [16] and in [4] was “inactive” each time. In addition, the Potency entry in [5], in assay [6], in [7], in [18], in assay [8] and in assay [9] was “inactive” throughout. Also, the Potency entry in assay [11] is “inactive”. The call in [19] and in assay [10] was inactive.
Consider `Nc1ccccc1C(=O)Oc1ccc2ccccc2c1`, for which the Potency result in assay [2], in assay [14], in assay [15], in [4], in [6] and in [7] was “inactive” throughout. Further, the Potency entry in assay [18], in assay [8], in assay [9] and in [11] was “inactive” throughout. Also, the Potency in assay [16] is 2.17 µM (active). Also, the compound was called inactive in assay [19] and in assay [10].
As for `CCCCCCCCc1ccc(O)cc1`, the Potency entry in [2], in assay [14], in assay [4], in [8] and in [9] was “inactive” in each case. Besides, the Potency in [3] is 15.4 µM (active); in assay [17], 20.4 µM (active). In assay [10], the result was inactive.

The values above are taken from PubChem BioAssay (Tox21).
